# A selection: hits, their analogues and other compounds. The true share with any hit is near 27%.
# Pyk2 oligo antag – antagonists of human Pyk2 oligomerization; Q293 cells, Pyk2 FERM NanoBiT luminescence; stronger effect = lower value; z-score (the deposit names both 25 µM and 10 µM); hit rate 0.83% among 99,000; Q14289;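 active means Z-score of -3 or lower, scaled per plate to the spread of control and sample wells; inactive means z-score above -3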;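 further: negative z-score means lost luminescence so less FERM oligomerization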
# Target sequence (Q14289 whole entry, looked up): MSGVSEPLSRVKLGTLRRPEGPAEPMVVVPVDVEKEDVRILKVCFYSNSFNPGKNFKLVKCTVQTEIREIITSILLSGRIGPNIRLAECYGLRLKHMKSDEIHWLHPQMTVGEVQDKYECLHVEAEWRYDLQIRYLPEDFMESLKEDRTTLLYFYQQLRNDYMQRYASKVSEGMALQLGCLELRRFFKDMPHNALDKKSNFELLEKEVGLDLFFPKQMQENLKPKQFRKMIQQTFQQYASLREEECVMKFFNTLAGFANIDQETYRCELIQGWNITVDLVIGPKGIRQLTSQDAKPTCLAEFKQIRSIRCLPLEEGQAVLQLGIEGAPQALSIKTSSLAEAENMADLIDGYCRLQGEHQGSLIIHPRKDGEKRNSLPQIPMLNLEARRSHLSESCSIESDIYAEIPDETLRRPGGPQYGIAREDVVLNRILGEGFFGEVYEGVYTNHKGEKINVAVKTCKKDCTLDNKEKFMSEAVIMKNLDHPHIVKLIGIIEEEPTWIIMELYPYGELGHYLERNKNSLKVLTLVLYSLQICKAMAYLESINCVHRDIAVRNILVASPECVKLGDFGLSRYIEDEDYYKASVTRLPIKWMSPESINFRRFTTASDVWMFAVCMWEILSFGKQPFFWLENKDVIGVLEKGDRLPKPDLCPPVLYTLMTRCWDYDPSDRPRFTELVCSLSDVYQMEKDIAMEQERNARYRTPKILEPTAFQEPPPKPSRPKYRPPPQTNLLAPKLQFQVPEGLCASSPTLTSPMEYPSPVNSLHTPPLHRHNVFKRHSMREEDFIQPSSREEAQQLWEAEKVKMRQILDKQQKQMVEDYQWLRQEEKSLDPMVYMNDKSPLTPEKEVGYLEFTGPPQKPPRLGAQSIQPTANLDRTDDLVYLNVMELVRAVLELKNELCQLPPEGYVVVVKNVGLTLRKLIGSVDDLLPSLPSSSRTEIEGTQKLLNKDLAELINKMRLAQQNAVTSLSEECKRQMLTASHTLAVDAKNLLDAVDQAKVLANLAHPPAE
# CYP2C19 act – activators of human cytochrome P450 2C19. P33261. recombinant CYP2C19, luciferin-H EGE luminescence; stronger effect = higher value; 0 = fully inhibited enzyme, 1 = untreated enzyme. activation factor at 5 µM. 96,000 tested, under 10 active;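 active means activation factor of at least 2 at 5 µM in the primary screen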;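 further: 0 = wells with 2.5 mM tranylcypromine and 1 = vehicle-only wells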
# CYP2C9 inhib – human CYP2C9 inhibition; hit rate 20% among 96,000; CYP2C9 Supersomes, luciferin-H conversion, luminescence; P11712; inhibition, % at 5 µM;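 active means blocking of liver enzyme CYP2C9 beyond about 50% at 5 µM, limit read from the data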
# CYP2C19 inh – blocks human cytochrome P450 2C19; hit rate 21% among 96,000; inhibition, % at 5 µM; CYP2C19 Supersomes, luciferin-H EGE luminescence, 30 min; AID 778;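 active means CYP2C19 inhibition above a set limit at 5 µM in the primary screen, cut at about 50% in these data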;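 further: plate controls were negative control wells for no effect and 2.5 mM tranylcypromine positive control for full effect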
# CYP2C9 activ – CYP2C9 (human) activation | recombinant CYP2C9, luciferin-H conversion, luminescence; stronger effect = higher value; factor 1 = untreated enzyme, 0 = blocked | activation factor at 5 µM | hit rate 1.4% among 96,000 | AID 1024;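 active means activation factor of 2 or more for CYP2C9 at a 5 µM dose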;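 further: 0 = sulfaphenazole-blocked wells and 1 = vehicle-only wells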
# Cav3 T inh – human Cav3.2 channel inhibition, primary screen | O95180 | Cav3.2-expressing cells, Fluo-4 calcium fluorescence FDSS; stronger effect = lower value | B-score at 10 µM | hit rate 4% among 100,000 | AID 449739;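 active means single-dose well whose peak fluorescence ratio is a statistical outlier from its plate by either plate-standardised score or position-corrected B-score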
# * = called active by the depositor; · = not tested or not shown.
SMILES,Pyk2 oligo antag,CYP2C19 act,CYP2C9 inhib,CYP2C19 inh,CYP2C9 activ,Cav3 T inh
C=CCc1ccc(OCCCOc2ccc(C)c(C)c2)c(OC)c1,-0.25,0.8,20,16,0.8,-1.6
Cc1cc(Cl)c(S(=O)(=O)NCc2ccncc2)cc1OCC(N)=O,0.72,0.6,16,45,0.8,-0.25
CCOC(=O)C1(Cc2ccc(O)cc2)NC(c2ccco2)C2C(=O)N(c3ccccc3F)C(=O)C21 (stereo unspecified),0.29,1,14,4,0.9,0.045
COc1cc(C(=O)NCc2cccc3ccccc23)cc(Cl)c1OC,-1.2,0.4,-30,62*,1.3,-2.4
Cn1c(=O)c2c(nc(SCC(=O)OCc3ccccc3)n2C)n(C)c1=O,-0.29,0.7,80*,26,0.2,0.75
CC12CCC(c3nnc(SCC(=O)Nc4cccc5ccccc45)nc31)C2(C)C (stereo unspecified),-0.41,0.8,22,16,0.8,0.68
CCOc1cc(NC(=S)Nc2ccccc2)c(OCC)cc1NC(=O)c1ccc(OC)cc1,-0.28,0.5,69*,48,0.3,-1.2
Cc1ccc(-c2ccc(/C=N/NC(=S)Nc3ccccc3)o2)cc1[N+](=O)[O-],-0.24,0.3,53*,65*,0.5,-0.054
COCCN(CC(=O)Nc1ccccc1)S(=O)(=O)c1ccc(S(=O)(=O)N2CCCC2)cc1,0.24,0.9,73*,11,0.3,0.52
COc1ccc(N/C=C(/C(C)=O)c2ccccc2)cc1,1.5,0.1,90*,89*,0.1,-0.95
O=C(CN1CCC(C(=O)c2ccc3c(c2)OCCO3)CC1)NC1CCCC1,0.34,0.2,16,84*,0.8,0.88
CCCCC(=O)NCCc1cc2c(OC)ccc(OC)c2[nH]c1=O,-0.74,1,-132,3,2.3*,·
COc1cc(C(=O)Nc2ccc(N(C)C)cc2)cc(OC)c1OC,-0.57,0.3,27,70*,0.7,-0.41
O=C(CN(Cc1ccc(F)cc1)C(=O)Cn1nnc2ccccc21)NCC1CCCO1 (stereo unspecified),1.7,·,·,·,·,0.58
Cc1ccccc1C(=O)NC(=S)Nc1sc2c(c1C#N)CCCC2,-0.12,0.6,74*,45,0.3,-1.9
CCOC(=O)C1=C(N)n2c(s/c(=C/c3ccco3)c2=O)=C(C(=O)OC)C1c1ccco1 (stereo unspecified),-0.17,0.8,78*,24,0.2,-0.8
O=C1N=C(N2CCOCC2)S/C1=C/c1cccs1,0.31,0.9,-7,9,1.1,-0.68
O=C(c1ccco1)N1CCN(c2ncnc3c2oc2ccccc23)CC1,0.28,0.4,30,62*,0.7,-0.11
C=CCn1c(-c2ccco2)n[nH]c1=S,-0.63,0.8,-1,20,1,-0.54
COc1ccc(S(=O)(=O)NCC(c2cccnc2)N2CCN(C)CC2)cc1C (stereo unspecified),·,·,·,·,·,-0.46
O=C1C2C3C=CC(C3)C2C(=O)N1CCc1ccccc1 (stereo unspecified),0.24,0.1,35,90*,0.7,1.4
CCOC(=O)Cn1c(=O)n(Cc2ccco2)c(=O)c2ccc(C(=O)NCCc3ccccc3)cc21,0.45,0.7,49,27,0.5,-4.6*
Cc1c(C(=O)NCc2ccccc2Cl)oc2c1C(=O)CCC2,·,0.8,19,15,0.8,0.17
Cc1cc(C)c(C#N)c(SCC(=O)N2CCCCC2)n1,1.2,0.5,-36,54*,1.4,1.5
COc1ccc(NC(=O)CN2CCOCC2)cc1,-0.42,0.6,-3,40,1,0.48
SMILES,Pyk2 oligo antag,CYP2C19 act,CYP2C9 inhib,CYP2C19 inh,CYP2C9 activ,Cav3 T inh
CC(C)N(C(=O)CSc1nc2ccccc2n1Cc1ccccc1F)C(C)C,-1.6,·,·,·,·,-9*
O=S1(=O)N=C(Oc2ccccc2)c2ccccc21,0.02,1,2,2,1,-0.31
CCC(=O)N(CC)c1nc(-c2cc(OC)ccc2OC)cs1,0.66,·,·,·,·,-0.18
Cc1ccc2c(c1)N(CC(=O)NC1CCCCC1C)C(=O)CO2 (stereo unspecified),-0.3,0.6,-12,43,1.1,1.6
C/C(=N/NS(C)(=O)=O)c1ccc2ccccc2c1,0.24,0.7,73*,27,0.3,0.12
O=C(NCc1cccc(CNC(=O)c2ccco2)c1)c1ccco1,0.32,1,-6,4,1.1,0.13
COc1ccc(C(=O)N2CCN(c3nc4cc(C)ccc4cc3C#N)CC2)c(OC)c1,1.1,1,55*,-2,0.4,-0.54
COc1ccc(C(=O)OCC(=O)Nc2ccc(F)c(F)c2)cc1OC,0.9,0.4,29,58*,0.7,-0.032
O=C(O)CCC(=O)Nc1nc2ccccc2s1,2.1,1.1,-10,-8,1.1,0.035
O=C(NCC1CCCO1)[C@@H]1CSC2c3ccccc3C(=O)N21 (stereo partly specified),0.91,0.9,22,14,0.8,-0.29
O=c1[nH][nH]c(C(F)(F)F)c1C=Nc1ccccc1Cl,1.1,0.8,-4,15,1,0.0058
COC(C[C@H](O)C[C@H](O)COCc1ccccc1)OC,·,·,·,·,·,-0.18
Cc1onc(-c2c(F)cccc2Cl)c1C(=O)NCc1ccccn1,0.68,0.4,32,56*,0.7,0.45
COc1ccc(C/C(=N\O)c2ccc(OC)cc2)cc1,-1.6,0.4,58*,57*,0.4,-2.2
COC(=O)C[C@H]1c2cc(F)cc(F)c2S(=O)(=O)N1C1CCN(Cc2ccccc2)CC1,·,·,·,·,·,0.79
O=C(CCCC(=O)N(c1ccc2c(c1)OCCO2)C(C(=O)NC1CCCCC1)c1ccc(Cl)cc1)Nc1ccccn1 (stereo unspecified),-0.94,0.5,52*,55*,0.5,-2.6
Cc1cc(NC(NC(=O)c2ccco2)(C(F)(F)F)C(F)(F)F)no1,0.5,0.9,11,11,0.9,0.97
CSc1nnc2c3ccccc3n(Cc3ccccc3)c2n1,-2.2,0.9,20,10,0.8,-1
CN(C)S(=O)(=O)N(CC(=O)N1CCOCC1)c1ccccc1,0.28,1.1,-6,-9,1.1,0.43
c1ccc(Cn2nnc3c(N4CCCCCC4)ncnc32)cc1,·,0.6,71*,36,0.3,-2.1
Cc1ccc(N(C(=O)Cn2nnc(-c3cccs3)n2)C(C(=O)NC2CCCC2)c2ccncc2)cc1 (stereo unspecified),-0.02,0.5,54*,46,0.5,-0.25
O=C(CCN1CCN(c2ccccc2F)CC1)c1ccc(Br)cc1,0.48,0.5,34,50*,0.7,0.91
Cc1noc(C)c1CSc1nc2ccccc2c(=O)n1-c1ccc(Cl)cc1,-0.86,0.3,96*,71*,0,-2.9
Cc1ccc(S(=O)(=O)NCC(=O)OCC(=O)NC(=O)c2cccn2C)cc1,0.66,0.9,19,8,0.8,0.8

# Screening data as filed in PubChem BioAssay.
